Source: PubChem BioAssay (NCI)
Compounds without any hit were thinned out: in the full panel of roughly 83,000, 20% have a hit.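 Single-concentration screen, 48 h exposure, 96-well plates. Endpoint: percent growth. Below 10 = active.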 Values without a mark were called inactive. Active and inactive are the calls of the source.

Key:
Assay in all cases: NCI-60 one-dose screen, 48 h (100 = growth as untreated, 0 = no growth, -100 = all killed)
Details in all cases: 10 µM unless noted
SK-MEL-2 melanoma = tested on: SK-MEL-2 melanoma
EKVX NSCLC = tested on: EKVX NSCLC
SN12C renal = tested on: SN12C renal
UO-31 renal = tested on: UO-31 renal
TK-10 renal = tested on: TK-10 renal
ACHN renal = tested on: ACHN renal
CAKI-1 renal = tested on: CAKI-1 renal
A498 renal = tested on: A498 renal
CCRF-CEM leukemia = tested on: CCRF-CEM leukemia
MOLT-4 leukemia = tested on: MOLT-4 leukemia

Structure (SMILES) | growth (SK-MEL-2 melanoma) | growth (EKVX NSCLC) | growth (SN12C renal) | growth (UO-31 renal) | growth (TK-10 renal) | growth (ACHN renal) | growth (CAKI-1 renal) | growth (A498 renal) | growth (CCRF-CEM leukemia) | growth (MOLT-4 leukemia)
CCCCSC1=C(Cl)CN(c2ccccc2)C1=O | 121% | 97.8% | 94.6% | 92.2% | 134% | 106% | 94% | 108% | 117% | 
COc1ccc2c(c1)c(-c1nnc(N)nc1-c1c[nH]c3ccc(F)cc13)cn2C | 36.3% | 55.5% | 69.5% | 75.6% | 90% | 64.5% | 41.6% | 27.5% |  | 
Cc1ccc(OCc2occc2C(=O)N2CCOCC2)cc1 | 107% | 96.5% | 103% | 90.9% | 97.3% | 111% | 93.7% | 98.1% |  | 
Clc1ccc2[nH]cc(-c3nn4cc(-c5ccncc5)nc4s3)c2c1 | 79% | 56.5% | 33.9% | 39.6% | 125% | 30.3% | 54.5% | 90.8% | 75.2% | 
O=C(CSc1nc2ccccc2c(=O)n1-c1ccccc1)N/N=C/c1ccc(Oc2ccc(Cl)cc2)cc1 | 86.9% | 59% | 26.9% | 81.2% | 104% | 74.5% | 59.2% | 65.7% | 50.4% | 
Cc1ccc(S(=O)(=O)NCCCNc2nccc(-c3[nH]c(-c4ccccc4)nc3-c3ccc(F)c(O)c3)n2)cc1 | 24.8% | 94.9% | 99.2% | 115% | 134% | 85.8% | 90.7% | 76.3% | 39.7% | 
CN(C)S(=O)(=O)c1ccc(-c2nc(C(Cl)Cl)nc3cc(-c4ccc(F)cc4)nn23)cc1 | 9.25% (active) | 22.7% | 24.3% | 44.3% | 29.5% | 5.28% (active) | 3.68% (active) | 49.7% | 21.7% | 
Cc1ccc(C)c(NC2=C(Cl)C(=O)c3nc(C)ccc3C2=O)c1 | -36.2% (active) | 1.21% (active) | -81.7% (active) | -81.4% (active) | 147% | -96.3% (active) | 57% | 83.8% |  | 
CCc1cc2c(cc1Cl)nc1c(=O)[nH]c(=O)nc-1n2CCOCC(C)C | 80.1% | 68.1% | 57.4% | 57.1% | 176% | 60% | 67.7% | 76.4% | 77.6% | 
COc1ccc(/C=N/N=C(/c2ccccc2)c2ccc3nc(-c4ccc(Cl)cc4)[nH]c3c2)cc1 | 89.1% | 91.9% | 85.4% | 78.7% | 81.9% | 87.5% | 72.4% | 59.8% | 68.1% | 
N#C/C(=C\c1ccc(-c2ccc(Cl)c(Cl)c2)o1)C(=O)Nc1ncc(Cc2ccc(Cl)cc2)s1 | 87.9% | 32.2% | 12% | 24.9% | 68.5% | 59.1% | 57.4% | 40.9% | 31.9% | 
CNC(=O)c1cc(-c2ccc(NC(=S)Nc3cccc(C(F)(F)F)c3)cc2)nc2cccnc12 | 103% | 98.1% | 97.3% | 81.8% | 102% | 94.8% | 91.3% | 88.8% | 88% | 
CN1CCN(Cc2ccc(NC(=O)c3cncc(C#Cc4cnc5ccc(N)nn45)c3)cc2C(F)(F)F)CC1 | -27.9% (active) | 37.1% | 15.7% | 96.3% | 40.4% | 27.7% | 13.8% | 67% | 11.8% | 
CC1=C(C)C(=O)C(Nc2cccc(C)c2)=C(Br)C1=O | 117% | 68.7% | 96.9% | 80.2% | 152% | 95.7% | 99.3% | 95.5% | 16.5% | 
O=C(COc1ccc(/C=C2\C(=O)Nc3ccc(Cl)cc32)cc1)Nc1ccc(Cl)cc1 | 88.6% | 74.9% | 53% | 50.8% | 112% | 33.3% | 34.8% | 72.4% | 47.2% | 
Cc1cc2nc3c4cc(C#N)ccc4n(CCN(C)C)c3nc2cc1C | -86.7% (active) | -7.83% (active) | 2.81% (active) | -27.9% (active) | -2.16% (active) | -13.7% (active) | -27.3% (active) | -44% (active) | 3.32% (active) | 
Cc1nc(N)sc1-c1csc(Nc2ccc(C(F)(F)F)cc2)n1 | 8.77% (active) | 27% | 29.2% | 21.1% | 35% | 13% | 33.9% | 82.4% | 21.3% | 18.3%
NCCNC(=O)c1cccc(COc2ccccc2NC(=O)c2cc(Cl)c(Cl)[nH]2)c1 | 106% | 94.4% | 100% | 92.2% | 94.2% | 100% | 81.9% | 81.5% | 85.8% | 
O=C(Nc1ccc(Cl)c(C(F)(F)F)c1)Nc1ccc2c(ccn2C(=O)c2cccc(F)c2)c1 | 45.3% | 30% | 42.9% | 35.6% | 45.9% | 17.7% | 29.1% | 70.3% | 15.8% | 
Cn1cc(-c2nn3cc(-c4ccncc4)nc3s2)c2cc(F)ccc21 | 99.8% | 72.9% | 88.6% | 55.1% | 155% | 84% | 63.4% | 96.3% | 16% | 
Fc1cccc(Cl)c1/C=N/Nc1nc(N/N=C/c2c(F)cccc2Cl)nc(N2CCCCC2)n1 | -25.8% (active) | 13.8% | 23.2% | 9.02% (active) | 27.2% | 4.21% (active) | 14.1% | 52.8% | 22.3% | 
COc1ccc(C(=O)c2c(N)c(C#N)cn2-c2ccc(Cl)cc2Cl)cc1 | 97% | 93.6% | 100% | 84.5% | 105% | 98.1% | 91.7% | 109% | 101% | 
O=C1/C(=C/c2cc(F)cc(F)c2)Cc2cc3c(cc21)OCO3 | 44.3% | 73.5% | 45.7% | 41.3% | 99.4% | 43.9% | 29.1% | 20.2% | 56.1% | 
CCN(CC)c1ccc(/C=N/NC(=O)c2ccc(NS(C)(=O)=O)cc2)c(O)c1 | 40.7% | 15.6% | 31.4% | 13.1% | 47.9% | 15.9% | 18.8% | 18.9% | 6.1% (active) | 
Cc1ccc2c(n1)C(=O)C(Cl)=C(Nc1ccccc1C(=O)OC(C)(C)C)C2=O | 93.6% | 28% | 52.6% | -62.7% (active) | -84.6% (active) | -73.6% (active) | -92.4% (active) | 92.3% | -27.1% (active) | -32.6% (active)
Cn1c(SCC(=O)c2ccco2)nc2ccccc2c1=O | 106% | 55.2% | 105% | 68.7% | 146% | 101% | 74.7% | 144% | 98.8% | 
CN(C)c1cccc2c(S(=O)(=O)Nc3cccc(-c4csc(NC(=O)CCCCCN5CCN(CCO)CC5)n4)c3)cccc12 | 99.7% | 85% | 80.1% | 86.4% | 120% | 96.9% | 86.1% | 101% | 72.8% | 47.5%
Cc1[nH]c(C(=O)Nc2ccc(C(N)=O)cc2N2CCOC(C)C2)c(Cl)c1Cl (stereo unspecified) | 104% | 93.1% | 96.4% | 82.6% | 100% | 88.4% | 98.4% | 72.4% | 99.5% | 
COc1ccc(/C(=N\N=C(N)N)c2ccc(Cl)cc2)cc1OC | 99.9% | 72.6% | 70.8% | 83.7% | 77% | 94.8% | 50.1% | 76.5% | 67.3% | 
